# From PubChem
# SNCA viab count: counter-screen for SNCA expression inhibitors: cell viability; 150,000 compounds, 0.12% hits; Potency, µM (series often up to 57.1 µM), inactives show at the highest dose activity change, negative = cytotoxicity, hits mostly cytotoxic; HEK-293-SNCA-luc viability, GF-AFC fluorescence, 24 h;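 also: potency is read from the fitted curve at half-maximal effect; 0% = DMSO-treated cells and -100% = medium-only wells without cells; nearly all actives have a fitted effect of over 30% in size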
#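 Cytotoxicity counterscreen: after 24 h compound treatment of genome-edited SNCA-luciferase HEK-293 cells, live-cell protease substrate GF-AFC read by fluorescence after 30 min; activity scaled between DMSO (0%) and medium-only (-100%), curves Hill-fitted.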
# SNCA expr inhib: SNCA gene expression inhibition | HEK-293 SNCA-luciferase knock-in, luminescence, 24 h | Potency, µM (top dose mostly 57.2 µM), inactives show at the highest dose activity change, negative = inhibition, actives largely listed as inhibitors | 140,000 compounds, 0.17% hits | AID 1671194;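 also: potency is read from the fitted curve at half-maximal effect; plate controls were DMSO cells for no effect and cell-free wells for full effect; nearly all actives have a fitted effect of over 45% in size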
# IP6K1 inh: inhibitors of human IP6K1. Q92551. activity change, % (series mostly up to about 58 µM). 140,000 compounds, 0.81% hits. IP6K1 kinase, ADP-Glo luminescence, 2 h; active compounds read low; in the data active = activity change below about -25%; also: % is scaled to controls: 0 for no effect and ±100 for the full control effect
#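 ADP-Glo luminescence measures ADP made by human IP6K1 during a 2 h RT reaction with ATP/IP6 (mix at 1.3 mM/130 uM); top library doses 57.5 and 19.1 uM final.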
# KDM5B inh: inhibitors of human KDM5B histone demethylase; Q9UGL1; KDM5B demethylase, FDH-coupled NADH fluorescence (FDH is formaldehyde dehydrogenase); Potency, µM (highest dose often 57.7 µM), usual class: inhibitors; 220,000 compounds, 2.6% hits; AID 1347165; also: potency is read from the fitted curve at half-maximal effect; 0% is about no effect; nearly all actives have a fitted effect of over 70% in size
# Target sequence (Q9UGL1 whole entry, looked up): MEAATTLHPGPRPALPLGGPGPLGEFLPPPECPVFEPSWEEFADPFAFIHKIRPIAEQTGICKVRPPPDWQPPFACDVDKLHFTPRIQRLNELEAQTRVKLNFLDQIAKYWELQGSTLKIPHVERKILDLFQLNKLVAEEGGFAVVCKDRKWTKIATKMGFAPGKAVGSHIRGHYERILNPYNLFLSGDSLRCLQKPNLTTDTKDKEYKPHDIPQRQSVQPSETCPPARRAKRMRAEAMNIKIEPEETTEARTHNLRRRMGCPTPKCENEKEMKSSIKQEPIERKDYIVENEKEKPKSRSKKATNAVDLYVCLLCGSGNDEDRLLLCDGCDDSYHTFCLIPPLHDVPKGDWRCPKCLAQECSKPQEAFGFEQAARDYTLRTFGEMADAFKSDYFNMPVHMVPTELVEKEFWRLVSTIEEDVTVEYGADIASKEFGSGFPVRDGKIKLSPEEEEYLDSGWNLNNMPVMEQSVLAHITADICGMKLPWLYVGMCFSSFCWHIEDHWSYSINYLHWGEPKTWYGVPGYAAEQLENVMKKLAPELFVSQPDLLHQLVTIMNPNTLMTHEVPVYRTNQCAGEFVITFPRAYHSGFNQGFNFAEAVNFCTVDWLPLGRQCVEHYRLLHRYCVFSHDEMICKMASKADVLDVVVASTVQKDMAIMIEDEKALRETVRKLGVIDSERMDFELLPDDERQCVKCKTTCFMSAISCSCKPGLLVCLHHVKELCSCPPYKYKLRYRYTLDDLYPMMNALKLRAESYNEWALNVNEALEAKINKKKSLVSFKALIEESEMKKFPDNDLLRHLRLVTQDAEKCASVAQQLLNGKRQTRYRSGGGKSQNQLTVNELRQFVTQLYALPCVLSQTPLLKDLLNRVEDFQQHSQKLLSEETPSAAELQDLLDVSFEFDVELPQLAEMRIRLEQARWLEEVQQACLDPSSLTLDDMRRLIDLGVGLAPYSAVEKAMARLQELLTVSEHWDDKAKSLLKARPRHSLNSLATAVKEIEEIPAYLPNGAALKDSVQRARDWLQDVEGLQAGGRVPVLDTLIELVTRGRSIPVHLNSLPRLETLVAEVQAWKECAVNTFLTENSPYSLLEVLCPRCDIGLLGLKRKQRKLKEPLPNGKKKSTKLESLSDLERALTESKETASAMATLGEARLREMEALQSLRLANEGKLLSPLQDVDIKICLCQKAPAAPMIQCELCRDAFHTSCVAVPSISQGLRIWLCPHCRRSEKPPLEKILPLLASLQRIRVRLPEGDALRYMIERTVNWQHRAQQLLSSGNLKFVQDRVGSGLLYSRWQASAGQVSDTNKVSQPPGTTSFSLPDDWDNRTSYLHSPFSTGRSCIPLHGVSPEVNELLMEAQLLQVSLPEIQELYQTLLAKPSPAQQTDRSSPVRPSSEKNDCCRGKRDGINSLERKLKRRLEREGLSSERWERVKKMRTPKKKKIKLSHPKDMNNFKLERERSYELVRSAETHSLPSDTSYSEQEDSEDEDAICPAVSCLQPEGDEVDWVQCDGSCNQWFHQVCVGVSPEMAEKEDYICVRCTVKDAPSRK
#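 Inhibition is measured as reduced NADH fluorescence generation from FDH coupling to formaldehyde release. Truncated KDM5BΔAP at 200 nM final acts on H3K4me3 peptide (12.5 µM in substrate mix) in pH 7.5 HEPES buffer with Tween-20, 30 min, room temperature.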
# An asterisk follows results filed as active; i = inactive; ? = inconclusive; . = no result given; [ ] = dose if it differs, or a comment. Compounds with a hit are over-represented: about 2.8% of the library has one in this group of screens. Unless noted, calls follow the shape of the dose curve; as a rule, active = well fitted curve in the direction sought with a large enough effect; inconclusive = small, poorly fitted or top-dose-only effect, or another doubt; inactive = no such curve, though single readings can be large; an effect the other way counts as inactive or inconclusive.
SMILES,SNCA viab count,SNCA expr inhib,IP6K1 inh,KDM5B inh
CC(=O)Nc1cccc(C(=O)NCc2nnc3ccc(-c4ccc(C)cc4)nn23)c1,-10%,7%,8,?
CC(C)OCCNc1nccc(C2(c3ccccc3Cl)CCNCC2)n1,?,-6%,-16,?
O=c1c2nc(-c3cccc(O)c3)ccc2ncn1-c1ccccc1,-7%[87.6 µM],15%[87.6 µM],13,i
O=C1c2cc(N3CCOCC3)nc(-c3ccccc3Oc3ccccc3)c2CN1C1COC1,-26%,-27%,0,28µM*
COc1ccc(-c2ccc3nnc(CNC(=O)COc4ccccc4)n3n2)cc1,-6%,44%,7,28µM*
CSc1ccc(/C=C2\Cc3ccccc3C2=O)cc1,.,.,.,i
COCCNC(=O)c1ccc2c(c1)N(C)C(CC(=O)Nc1cccnc1)CO2 (stereo not drawn),-1%,3%,-4,?
Cc1c(-c2ccc(F)cc2)[nH]c2ccc(CNC(=O)c3n[nH]c4c3CCCC4)cc12,?,-26%,-22,10µM*
CCCc1noc(-c2cccn3c(CNC(=O)c4ccccc4F)nnc23)n1,7%,0%,13,?
COc1cccc([S+](=O)([O-])N2CCC3(COc4ccccc4C(=O)N3)C2)c1 (stereo not drawn),2%,12%,20,32µM*
O=C(NCCc1c[nH]c2ccccc12)c1cnc2ccccc2n1,.,.,.,i
O=C(Cc1cccc(Cl)c1)N1CCN(c2nccc(Nc3ccccc3F)n2)CC1,7%[12.5 µM],116%,-5,.
COc1ccc(COc2ccc(C#N)cc2OC)cc1,.,.,.,i
COc1ccc(CC(=O)N(C)C2CCc3nnc(C)n3CC2)cc1Cl (stereo not drawn),3%,29%,5,20µM*
Cc1oc2c(c1C(=O)NCc1cccnc1)CN(Cc1ccc(F)cc1)CC2,-21%,-3%,7,i
Cc1ccccc1S(=O)(=O)N1CCCC(CCC(=O)NC2CCCCCC2)C1 (stereo not drawn),-29%,?,9,?
CN(C)c1ccc(-c2nnnn2[C@H]2CO[C@H]3[C@@H]2OC[C@@H]3NS(=O)(=O)c2ccc3ccccc3c2)cc1,0%,-5%,6,22µM*
O=C(O)C[C@@H]1CCN(S(=O)(=O)c2ccc(F)cc2)C[C@@H]1CC1=NCCc2cc(F)ccc21,7%,-10%,10,20µM*
Cc1cn2nc(C(=O)Nc3ccc(C)c(F)c3)cc2c(N2CCSCC2)n1,-6%,-7%,10,25µM*
CCOCCCNC(=O)c1c(C)noc1-c1cc(OC)c(OC)c(OC)c1,6%,-9%,18,28µM*
Cc1ccc(CC(=O)Nc2cnc3ccccc3c2)cc1,.,.,.,i
O=C(NC[C@H]1Cn2c(-c3ccc4c(c3)OCO4)cnc2CO1)Nc1ccc(F)cc1,-25%[87.6 µM],-30%[87.6 µM],-18,28µM*
Cc1noc2c(-c3ccsc3)cc(-c3cccnc3)nc12,7%[87.6 µM],-16%[87.6 µM],-9,?
C[C@@H](NC(=O)c1nc2ccccc2[nH]1)c1onc(-c2ccc(F)cc2)c1C(=O)O,1%[87.6 µM],1%[87.6 µM],7,35µM*
N#Cc1cccc(CN2CCc3nc(C(=O)Nc4cccc(C(F)(F)F)c4)oc3CC2)c1,-22%,?,1,35µM*
SMILES,SNCA viab count,SNCA expr inhib,IP6K1 inh,KDM5B inh
Cc1ccc(-c2cc3c(=O)n(CCNC(=O)c4nn(C)c5ccccc45)ccn3n2)cc1C,-11%,31%,-12,22µM*
CCn1ccnc1CN(C)C(=O)c1cc(-c2cnc(N)nc2)nc2c(C)cccc12,-6%,2%,1,28µM*
CN=c1scc(C)n1/N=C/c1ccc(C#N)cc1,.,.,.,i
O=C(NCCc1ccc(F)cc1)C1CCCCN1Cc1ccc(-c2cccs2)cc1 (stereo not drawn),1%,?,6,.
COc1ccc(-c2ccnc3nc(-c4cccs4)nn23)c(F)c1,2%,-6%,2,14µM*
COCCc1nc(CNC(=O)C(c2cccc(F)c2)N(C)C)no1 (stereo not drawn),-10%,-1%,8,22µM*
Cc1ccc(Nc2ccnc(N3CCCC(C(=O)NCc4ccccc4F)C3)n2)cc1 (stereo not drawn),-24%[12.5 µM],?,-1,.
COc1cc(-c2onc(C)c2C(=O)NCCC(c2ccccc2)c2ccccc2)cc(OC)c1OC,4%,-3%,-6,28µM*
NC(=O)c1ccc(NC(=O)c2cc3n(n2)CC(c2ccc(Br)cc2)OC3)cc1 (stereo not drawn),2%,-8%,0,25µM*
Cc1ccc(CN(C)C(=O)CSc2nc(-c3cccs3)nc3ccccc23)o1,.,.,.,i
CCc1[nH]c2ccc(CNC(=O)C3CC(=O)Nc4ccccc43)cc2c1C (stereo not drawn),2%,23%,-4,i
COc1ccc(CCNC(=O)CS(=O)Cc2nc(-c3ccc(C)cc3)oc2C)cc1OC (stereo not drawn),-10%,-2%,-3,i
